# Measured values as given in PubChem BioAssay (Tox21).
# Results filed as inconclusive are left out. Unmarked numbers belong to inactive results. The call rests on the fitted dose curve; in most records, active means well fitted cell-killing curve with a large enough effect in the repeat runs; inconclusive means weak or mixed curves, or effect the other way; inactive means no such curve, though single readings can be large or run the other way.
# Assay: qHTS assay to identify small molecule agonists of the vitamin D receptor (VDR) signaling pathway - cell viability counter screen (AID 743224)
# Details: VDR-bla HEK293T viability, CellTiter-Glo luminescence, 16 h; series mostly up to 62.6 µM; activity change, negative = cytotoxicity: at the top concentration
# Method in brief: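 In parallel with the bla FRET readout, cytotoxicity toward VDR-bla cells after 16 h compound exposure was assessed by CellTiter-Glo, with luminescence recorded after a 30 min room-temperature incubation.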
# Further: nearly all actives have a fitted effect of over 50% in size.
# On the % scale 0 is the no-effect control and ±100 the full control effect.
row,Compound,"activity change, negative = cytotoxicity"
1,CCOC(=O)COc1ccc2c(C)c(CCN(CC)CC)c(=O)oc2c1Cl,-3.56%
2,CCCCCCC(O)CO (stereo unspecified),0.839%
3,NCC1CCC(C(=O)Oc2ccc(CCC(=O)O)cc2)CC1 (stereo unspecified),-0.812%
4,OCCC(F)(F)C(F)(F)C(F)(F)C(F)(F)C(F)(F)C(F)(F)F,16.4%
5,CCOC(=O)CC(C(C)=O)C(C)=O,-0.265%
6,CCCCCCCCOCCC#N,9.26%
7,CC(=O)OC/C=C(/C)CCC=C(C)C,4.9%
8,CN(C)CCCN(C)C,0.624% [at 5.95 µM]
9,CCCC(=O)C(CC)Sc1ccoc1C (stereo unspecified),5.1%
10,CCCCCCCCCCCBr,-0.827%
11,Clc1cc(Cl)c(Cl)c(Cl)c1Cl,-0.728%
12,CCCCN=C(N)N=C(N)N,-0.189%
13,COC(=O)c1c(C)cc(O)c(C)c1O,-4.84%
14,CC(C)(C)C(=O)CCc1ccc(Cl)cc1,25.8%
15,Cc1ccccc1C#N,-2.37%
16,CC(C)(C)c1ccc(N)cc1,1.39%
17,COc1cc(OC)cc(OC)c1,4.63%
18,Cc1ccc(Br)cc1,-0.585%

row,Compound,"activity change, negative = cytotoxicity"
1,C=CCON/C(CCC)=C1\C(=O)CC(C)(C)C(C(=O)OC)=C1O,-0.288%
2,C[C@@H]1CCC[C@H](C)N1CCCC(O)(c1ccccc1)c1ccccn1 (stereo partly specified),-0.629%
3,NNC(=O)OCc1ccccc1,-18.9%
4,CC(C)(C)c1ccc(C(=O)CCCCl)cc1,6.78%
5,C[C@@H](CN1CC(=O)NC(=O)C1)N1CC(=O)NC(=O)C1,12.4%
6,CC(C)(O)CCCC1=CCC(C=O)CC1 (stereo unspecified),-27.6% [at 81.1 µM]
7,O=C(c1ccccc1)c1cccc(O)c1,-16.7% [at 81.1 µM]
8,O=CN1CCCCC1,0.859%
9,CN1C(CCl)Nc2cc(Cl)c(S(N)(=O)=O)cc2S1(=O)=O (stereo unspecified),5.04%
10,CCOCCOCCOC(C)=O,21.7% [at 81.1 µM]
11,COC(C)(C)CC(C)=O,0.458%
12,CCCOc1ccc(C(=O)OCCN(CC)CC)cc1N,24.3%
13,CC[N+](C)(CC)CC,9.99%
14,Nc1nc(Cl)cc(Cl)n1,-1.7%
15,O=Cc1ccc(C(=O)O)cc1,4.45% [at 81.1 µM]
16,O=P(O)(O)C(O)(Cc1cccnc1)P(=O)(O)O,7.27%
17,CCCCCCCCC1CO1 (stereo unspecified),8.38% [at 81.1 µM]
18,CCCCCCCCCCCCCCCC(=O)OC,1.92% [at 29.1 µM]

# Assay: qHTS assay to identify small molecule antagonists of the vitamin D receptor (VDR) signaling pathway - cell viability counter screen (AID 743225)
# Details: VDR-bla HEK293T viability, CellTiter-Glo luminescence, 16 h; series mostly up to 61 µM; viability change, negative = cytotoxic: at the top concentration
# Method in brief: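 Cytotoxicity toward the VDR-bla HEK 293T line was scored by ATP-based CellTiter-Glo luminescence, read in the wells already used for the beta-lactamase readout after 16 h compound treatment under 3 nM 1-alpha,25-dihydroxyvitamin D3 stimulation.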
row,Compound,"viability change, negative = cytotoxic"
1,CCOC(=O)COc1ccc2c(C)c(CCN(CC)CC)c(=O)oc2c1Cl,5.16%
2,CCCCCCC(O)CO (stereo unspecified),-16.4%
3,NCC1CCC(C(=O)Oc2ccc(CCC(=O)O)cc2)CC1 (stereo unspecified),7.09%
4,OCCC(F)(F)C(F)(F)C(F)(F)C(F)(F)C(F)(F)C(F)(F)F,16.1%
5,CCOC(=O)CC(C(C)=O)C(C)=O,-0.759%
6,CCCCCCCCOCCC#N,6.91%
7,CC(=O)OC/C=C(/C)CCC=C(C)C,19.6%
8,CCCC(=O)C(CC)Sc1ccoc1C (stereo unspecified),-2.78%
9,CCCCCCCCCCCBr,-4.83%
10,Clc1cc(Cl)c(Cl)c(Cl)c1Cl,-0.761%
11,CCCCN=C(N)N=C(N)N,0.657%
12,COC(=O)c1c(C)cc(O)c(C)c1O,22.4%
13,CC(C)(C)C(=O)CCc1ccc(Cl)cc1,-27.2%
14,Cc1ccccc1C#N,-9.01%
15,CC(C)(C)c1ccc(N)cc1,13.3%
16,COc1cc(OC)cc(OC)c1,0.763%
17,Cc1ccc(Br)cc1,7.31%
18,C=CCON/C(CCC)=C1\C(=O)CC(C)(C)C(C(=O)OC)=C1O,1.22%

row,Compound,"viability change, negative = cytotoxic"
1,C[C@@H]1CCC[C@H](C)N1CCCC(O)(c1ccccc1)c1ccccn1 (stereo partly specified),-19.5%
2,NNC(=O)OCc1ccccc1,0.276%
3,CC(C)(C)c1ccc(C(=O)CCCCl)cc1,4.34%
4,C[C@@H](CN1CC(=O)NC(=O)C1)N1CC(=O)NC(=O)C1,-0.856%
5,CC(C)(O)CCCC1=CCC(C=O)CC1 (stereo unspecified),-30.6% [at 78.8 µM]
6,O=C(c1ccccc1)c1cccc(O)c1,-6.42% [at 78.8 µM]
7,O=CN1CCCCC1,9.71%
8,CN1C(CCl)Nc2cc(Cl)c(S(N)(=O)=O)cc2S1(=O)=O (stereo unspecified),-3.11%
9,CCOCCOCCOC(C)=O,11.8% [at 78.8 µM]
10,COC(C)(C)CC(C)=O,4.91%
11,CCCOc1ccc(C(=O)OCCN(CC)CC)cc1N,-7.85%
12,CC[N+](C)(CC)CC,0.222%
13,Nc1nc(Cl)cc(Cl)n1,2.43%
14,O=Cc1ccc(C(=O)O)cc1,0.147% [at 78.8 µM]
15,O=P(O)(O)C(O)(Cc1cccnc1)P(=O)(O)O,2.38%
16,CCCCCCCCC1CO1 (stereo unspecified),-12.8% [at 78.8 µM]
17,CCCCCCCCCCCCCCCC(=O)OC,-2.42% [at 28.5 µM]
